Laboratory results published in PubChem BioAssay (NCI).
Compounds without any hit were thinned out: in the full panel of roughly 83,000, 20% have a hit.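 Growth was measured after 48 h exposure to one concentration of compound in 96-well plates. Values under 10 count as active.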 Unmarked numbers belong to inactive results. Active and inactive are the calls of the source.

What was measured:
Assay in all cases: NCI-60 one-dose screen, 48 h (100 = growth as untreated, 0 = no growth, -100 = all killed)
Details in all cases: 10 µM unless noted
[1] = system: NCI-H23 lung
[2] = system: NCI-H226 lung
[3] = system: NCI-H322M lung
[4] = system: HOP-62 NSCLC
[5] = system: HOP-92 NSCLC
[6] = system: NCI-H522 lung
[7] = system: A549/ATCC NSCLC
[8] = system: 786-0 renal
[9] = system: COLO 205 colon
[10] = system: DU-145 prostate
[11] = system: K-562 leukemia
[12] = system: MALME-3M melanoma
[13] = system: MDA-MB-231 breast
[14] = system: RXF 393 renal
[15] = system: SF-268 CNS
[16] = system: SF-295 CNS
[17] = system: SF-539 CNS
[18] = system: UACC-257 melanoma
[19] = system: M14 melanoma
[20] = system: NCI-H460 lung

Row | Structure (SMILES) | growth [1] | growth [2] | growth [3] | growth [4] | growth [5] | growth [6] | growth [7] | growth [8] | growth [9] | growth [10] | growth [11] | growth [12] | growth [13] | growth [14] | growth [15] | growth [16] | growth [17] | growth [18] | growth [19] | growth [20]
1 | O=c1onc(-c2cc3ccccc3nc2Cl)n1-c1cccc2ccccc12 | 56.5% | 40.8% | 76.4% | 55.6% | 38.7% | 27.8% | 55.5% | 73.3% | 56.4% | 80.7% | 17.6% | 55.3% | 29.7% | 43.5% | 73.8% | 15.5% | 52.6% | 70.7% | 38.3% | –
2 | COc1ccc(C(=O)/C=C/c2ccc(Oc3nc(Nc4ccc(F)cc4)nc(N(C)C)n3)c(OC)c2)cc1 | 42% | 69.7% | 80.4% | – | 57.4% | 49.7% | 64.7% | 57.3% | 93.1% | 51.7% | 26.4% | 79% | 53.9% | 50.6% | 51.8% | 51.5% | 26.8% | 42.5% | 65.1% | 26.2%
3 | CC(=O)Nc1ccc(-c2cn(-c3cccc(C(=O)Nc4ccc(N5CCN(C)CC5)cc4)c3)nn2)cn1 | 67.4% | 69.1% | 96.2% | 60% | 44.8% | 91.8% | 76.1% | 12.5% | 72% | 83.4% | 31.5% | 72% | – | 97% | 88.7% | 58.6% | 68.6% | 100% | 87% | –
4 | O=C(/C=C/Nc1ccc(Cl)cc1)c1ccc2c(c1)Nc1ccccc1S2 | 33.1% | 8.89% (active) | 59.5% | – | 13.6% | 34.9% | 43.1% | -6.27% (active) | 62.5% | 33.5% | 49.2% | 50.7% | 26.8% | 14.5% | 42.3% | 23.4% | 8% (active) | 74.5% | 49.5% | 13.3%
5 | O=C(COc1ccc(NC(=O)Nc2ccc(Cl)c(Cl)c2)cc1)N=Nc1c(O)[nH]c2ccc([N+](=O)[O-])cc12 | 62.1% | 90.1% | 85.3% | – | 94% | 61.1% | 62.4% | 53.7% | 14.3% | 64.8% | 25.1% | 77.9% | 37% | 75.4% | 84.3% | 53.1% | 1.4% (active) | 67.6% | 34.4% | 3.51% (active)
6 | COc1ccc(-c2ccc(SCC(=O)Nc3ccc(S(N)(=O)=O)cc3Br)nn2)cc1 | 77.4% | 52.9% | 84.5% | -9.99% (active) | – | 37.2% | 64.4% | 33.8% | 115% | 72% | 101% | 89.4% | 85.1% | 89.2% | 17.9% | 60.2% | 42.9% | 87.9% | 101% | –
7 | COc1ccc(C(=O)/C=C/c2cccc(Cl)c2)cc1S(N)(=O)=O | -10.4% (active) | 38.3% | 10.7% | – | 85.8% | -50.1% (active) | -81.7% (active) | -57.3% (active) | -65.1% (active) | -40.6% (active) | – | 27.6% | -4.13% (active) | -65.8% (active) | 7.86% (active) | -88.8% (active) | -80.6% (active) | -29.6% (active) | -10.5% (active) | 3.05% (active)
8 | S=C(Nc1ccccc1)Nc1ccc(OCc2nc3ccccc3[nH]2)cc1 | 37% | 79.9% | 63.6% | 43.6% | 74.8% | 2.87% (active) | 31% | 31.8% | 32.9% | 43.8% | 15% | 51.6% | 37% | 75.1% | 24.1% | 24.2% | 30.7% | 48.2% | 36.9% | –
